Experimental data reported in PubChem BioAssay (EPA / NIEHS).
Results filed as inconclusive are left out. Some compounds were tested as several samples or in several runs, with calls that do not always agree. The source made the active and inactive calls. How the source made its calls, unless noted: active means hit-call score of the fitted dose curve at least 0.9, where 1 is the maximum; inconclusive means response in the unintended direction; inactive means score below 0.9.

Tests used:
[1] = read-out: sulfotransferase 2A1 (SULT2A1), SULT2A1 (gene 6822); experiment: LTEA_HepaRG_SULT2A1: Life Technologies and Expression Analysis (LTEA) Assay for sulfotransferase 2A1 (SULT2A1) using HepaRG (AID 2283531; active means hit-call score of the fitted dose curve at least 0.9, where 1 is the maximum; inactive means score below 0.9); conditions: mRNA level, 48 h; actives raise or lower the signal
Summary of the method: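 Expression change of SULT2A1, by qRT-PCR with three housekeeping-gene normalization, was scored bidirectionally versus DMSO. Cells: differentiated HepaRG, dosed in duplicate for 48 h across 8 points, highest 100 µM, half-log dilution, 0.5% DMSO.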

[2] = read-out: Transforming Growth Factor (TGFA), TGFA (gene 7039); experiment: LTEA_HepaRG_TGFA: Life Technologies and Expression Analysis (LTEA) Assay for Transforming Growth Factor (TGFA) using HepaRG (AID 2283532; active means hit-call score of the fitted dose curve at least 0.9, where 1 is the maximum; inactive means score below 0.9); conditions: mRNA level, 48 h; actives raise or lower the signal
Summary of the method: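 HepaRG (human liver line), 48 h exposure, 8 conc. half-log down from 100 uM, 0.5% DMSO vehicle, duplicates; serum-free induction medium. TGFA mRNA by TaqMan qRT-PCR, ACTB/GAPDH/POLR2A normalization; gain/loss fit vs DMSO.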

[3] = read-out: Transforming Growth Factor (TGFB1), TGFB1 (gene 7040); experiment: LTEA_HepaRG_TGFB1: Life Technologies and Expression Analysis (LTEA) Assay for Transforming Growth Factor (TGFB1) Transporter using HepaRG (AID 2283533; active means hit-call score of the fitted dose curve at least 0.9, where 1 is the maximum; inactive means score below 0.9); conditions: mRNA level, 48 h; actives raise or lower the signal
Summary of the method: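 TGFB1 transcript measured by qRT-PCR with normalisation to three housekeeping genes (ACTB, GAPDH, POLR2A); human HepaRG line treated in duplicate for 48 hr with an 8-point series topping at 100 uM, 0.5% DMSO vehicle, bidirectionally fitted.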

TIMP1, TIMP1 (gene 7076) = experiment: LTEA_HepaRG_TIMP1: Life Technologies and Expression Analysis (LTEA) Assay for TIMP1 using HepaRG (AID 2283534; active means hit-call score of the fitted dose curve at least 0.9, where 1 is the maximum; inactive means score below 0.9); conditions: mRNA level, 48 h; actives raise or lower the signal
Summary of the method: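 Bidirectional change in TIMP1 transcript versus 0.5% DMSO, measured by TaqMan qRT-PCR with three housekeeping genes for normalization. HepaRG human liver cells dosed 48 h in duplicate, top concentration 100 uM with half-log dilutions.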

[4] = read-out: Tumor necrosis factor receptor 1 (TNFRSF1A), TNFRSF1A (gene 7132); experiment: LTEA_HepaRG_TNFRSF1A: Life Technologies and Expression Analysis (LTEA) Assay for Tumor necrosis factor receptor 1 (TNFRSF1A) using HepaRG (AID 2283535; active means hit-call score of the fitted dose curve at least 0.9, where 1 is the maximum; inactive means score below 0.9); conditions: mRNA level, 48 h; actives raise or lower the signal
Summary of the method: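 mRNA measured by qRT-PCR (TaqMan, Fluidigm arrays) against ACTB/GAPDH/POLR2A housekeepers after 48 h chemical exposure of HepaRG cells. Top concentration 100 uM, half-log 8-point series, duplicates; vehicle 0.5% DMSO, both fit directions.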

[5] = read-out: Thyroid Hormone Responsive (THRSP), THRSP (gene 7069); experiment: LTEA_HepaRG_THRSP: Life Technologies and Expression Analysis (LTEA) Assay for Thyroid Hormone Responsive (THRSP) using HepaRG (AID 2283536; active means hit-call score of the fitted dose curve at least 0.9, where 1 is the maximum; inactive means score below 0.9); conditions: mRNA level, 48 h; actives raise or lower the signal
Summary of the method: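 mRNA induction or loss relative to 0.5% DMSO vehicle was fitted bidirectionally across an eight-point curve whose highest exposure was 100 uM. Human HepaRG liver cells received chemicals in duplicate over 48 h before RNA extraction.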

[6] = read-out: UDP glucuronosyltransferase (UGT1A1), UGT1A1 (gene 54658); experiment: LTEA_HepaRG_UGT1A1: Life Technologies and Expression Analysis (LTEA) Assay for UDP glucuronosyltransferase (UGT1A1) using HepaRG (AID 2283538; active means hit-call score of the fitted dose curve at least 0.9, where 1 is the maximum; inactive means score below 0.9); conditions: mRNA level, 48 h; actives raise or lower the signal
Summary of the method: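 HepaRG cells, 0.5% DMSO vehicle, 48 h exposure in serum-free induction medium to 8-point half-log series topping at 100 uM, in duplicate. UGT1A1 mRNA by Fluidigm qRT-PCR, normalized to ACTB/GAPDH/POLR2A; bidirectional fit versus DMSO.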

[7] = read-out: UDP glucuronosyltransferase (UGT1A6), UGT1A6 (gene 54578); experiment: LTEA_HepaRG_UGT1A6: Life Technologies and Expression Analysis (LTEA) Assay for UDP glucuronosyltransferase (UGT1A6) using HepaRG (AID 2283539; active means hit-call score of the fitted dose curve at least 0.9, where 1 is the maximum; inactive means score below 0.9); conditions: mRNA level, 48 h; actives raise or lower the signal
Summary of the method: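 Expression was quantified by TaqMan qRT-PCR on Fluidigm arrays with ACTB/GAPDH/POLR2A normalization and bidirectional fitting against 0.5% DMSO. HepaRG cells (~100,000/well) were treated in duplicate for 48 h at eight half-log concentrations up to 100 uM in serum-free induction medium.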

[8] = read-out: X-box binding protein 1 (XBP1), XBP1 (gene 7494); experiment: LTEA_HepaRG_XBP1: Life Technologies and Expression Analysis (LTEA) Assay for X-box binding protein 1 (XBP1) using HepaRG (AID 2283540; active means hit-call score of the fitted dose curve at least 0.9, where 1 is the maximum; inactive means score below 0.9); conditions: mRNA level, 48 h; actives raise or lower the signal
Summary of the method: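 XBP1 transcript by qRT-PCR (housekeeping-normalized: ACTB, GAPDH, POLR2A) after 48 h chemical treatment of HepaRG cells, 8-point half-log series topping at 100 uM, vehicle 0.5% DMSO. Gain and loss of signal fitted relative to DMSO.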

[9] = LTEA_HepaRG_LDH_cytotoxicity: Cytotoxicity Assessment in the Life Technologies and Expression Analysis (LTEA) Assay (AID 2283563);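 on AC50: LDH activity released into spent culture medium as a marker of cell death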
Summary of the method: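 LDH release into culture medium read after 48 h chemical treatment of HepaRG cells. Duplicate wells, eight-point half-log series topping at 100 uM, 0.5% DMSO vehicle and baseline.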

[10] = ATG_XTT_Cytotoxicity: Cytotoxicity Assessment in the Attagene TRANS-FACTORIAL HepG2 Assay (AID 2283584)
Summary of the method: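 Viability endpoint from XTT after 24 h chemical exposure of reporter-transfected human HepG2 liver cells; signal loss fitted relative to DMSO negative control.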

[11] = TOX21_p53_BLA_p2_viability: Viability Assessment in the Tox21 HCT-116 p53 Agonism Beta-lactamase Assay, Phase 2 (AID 2283591);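 further: compound exposure lasted 16 h at 37 °C; actives lower the ATP signal meaning cytotoxicity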
Summary of the method: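 Cytotoxicity readout: CellTiter-Glo ATP luminescence, 30 min at room temperature, after the beta-lactamase read. Cells were HCT116 exposed 16 h at 37C to compounds pin-transferred at 217-fold dilution from DMSO stocks.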

[12] = target: Cellular tumor antigen p53 (Homo sapiens) (UniProt P04637); experiment: TOX21_p53_BLA_p2_ratio: Tox21 HCT-116 p53 Agonism Beta-lactamase Assay, Ratio, Phase 2 (AID 2283592)
Summary of the method: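 Gain-of-signal p53 agonism was scored from the beta-lactamase FRET ratio (460/530 nm, 405 nm excitation) in HCT116 cells treated 16 h at 37C, 5% CO2, with DMSO serving as negative control and baseline.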

[13] = target: Cellular tumor antigen p53 (Homo sapiens) (UniProt P04637); experiment: TOX21_p53_BLA_p3_ratio: Tox21 HCT-116 p53 Agonism Beta-lactamase Assay, Ratio, Phase 3 (AID 2283596)
Summary of the method: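 HCT116 p53-bla cells (4000/well) given compound in DMSO (217-fold dilution) after 5 h, incubated 16 h at 37C. CCF4-AM substrate 2 h at room temperature; 460/530 nm emission ratio, gain fitted against DMSO.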

[14] = target: Cellular tumor antigen p53 (Homo sapiens) (UniProt P04637); experiment: TOX21_p53_BLA_p5_ratio: Tox21 HCT-116 p53 Agonism Beta-lactamase Assay, Ratio, Phase 5 (AID 2283599)
Summary of the method: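 Beta-lactamase reporter ratio (blue 460 nm over green 530 nm, 405 nm excitation) after 2 h CCF4-AM loading, in HCT-116 cells exposed 16 h at 37 C to compounds pinned at 217-fold dilution. Increases relative to DMSO baseline scored.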

[15] = TOX21_p53_BLA_p5_viability: Viability Assessment in the Tox21 HCT-116 p53 Agonism Beta-lactamase Assay, Phase 5 (AID 2283600)
Summary of the method: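 After the 460/530 nm beta-lactamase measurement, the wells received an ATP-detection luciferase reagent; signal was read 30 min later at RT. Compound treatment lasted 16 h on cells pre-incubated 5 h post-seeding.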

[16] = target: Cellular tumor antigen p53 (Homo sapiens) (UniProt P04637); experiment: TOX21_p53_BLA_p4_ratio: Tox21 HCT-116 p53 Agonism Beta-lactamase Assay, Ratio, Phase 4 (AID 2283601)
Summary of the method: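 Signal is the blue/green (460nm/530nm) ratio of cleaved versus uncleaved CCF4-AM substrate, read after 2 h substrate loading. Cells were HCT116 carrying the p53-responsive beta-lactamase reporter, dosed 16 h at 37C, 5% CO2; CellTiter-Glo measured in parallel.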

[17] = TOX21_p53_BLA_p3_viability: Viability Assessment in the Tox21 HCT-116 p53 Agonism Beta-lactamase Assay, Phase 3 (AID 2283593);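 further: cells exposed to compound for 16 h before reading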
Summary of the method: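 Cellular ATP was quantified by CellTiter-Glo luminescence, read after 30 min at room temperature. Beforehand, HCT116 cells (4000/well) received compound 5 h post-seeding, 217-fold diluted from DMSO, then incubated 16 h at 37C.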

[18] = TOX21_p53_BLA_p4_viability: Viability Assessment in the Tox21 HCT-116 p53 Agonism Beta-lactamase Assay, Phase 4 (AID 2283597);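 further: hits lower the luminescence signal meaning cytotoxicity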
Summary of the method: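 Following a 16 h exposure at 37C, the treated HCT116 wells were first read for the FRET ratio. They were then lysed with CellTiter-Glo, and ATP luminescence was recorded after 30 min at room temperature.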

[19] = read-out: Cellular tumor antigen p53 (Homo sapiens) (UniProt P04637); experiment: LTEA_HepaRG_TP53: Life Technologies and Expression Analysis (LTEA) Assay for Tumor Protein P53 (TP53) using HepaRG (AID 2283537; active means hit-call score of the fitted dose curve at least 0.9, where 1 is the maximum; inactive means score below 0.9); conditions: mRNA level, 48 h; actives raise or lower the signal
Summary of the method: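 Read-out is TP53 transcript level by microfluidic qRT-PCR, normalised to three housekeeping genes and fitted bidirectionally against DMSO. Human HepaRG cells received compounds for 48 h, highest concentration 100 uM.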

Measured: AC50

Sequence of Cellular tumor antigen p53 (Homo sapiens) (P04637 whole entry, looked up): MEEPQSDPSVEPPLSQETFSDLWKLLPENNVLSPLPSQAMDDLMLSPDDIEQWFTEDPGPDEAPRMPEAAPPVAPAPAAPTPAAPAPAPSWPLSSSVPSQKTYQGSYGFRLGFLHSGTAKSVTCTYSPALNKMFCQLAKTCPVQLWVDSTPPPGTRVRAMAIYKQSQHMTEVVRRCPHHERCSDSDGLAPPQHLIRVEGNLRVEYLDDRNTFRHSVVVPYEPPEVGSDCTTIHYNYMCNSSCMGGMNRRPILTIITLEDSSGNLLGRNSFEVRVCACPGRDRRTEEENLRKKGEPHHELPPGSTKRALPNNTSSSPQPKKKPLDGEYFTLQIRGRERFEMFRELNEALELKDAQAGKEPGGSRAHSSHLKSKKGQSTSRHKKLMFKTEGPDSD

CCCCCCCCCCO
inactive: [1] | [2] | [3] | [4] | [5] | [6] | [7] | [8] | [9] | [10] | [11] | [12] | [13] | [14] | [15] | [16]
active: TIMP1, TIMP1 (gene 7076) 12.2 µM

c1cc(-c2ccncc2)ccn1
active: [6] 50 µM
inactive: [1] | [2] | [3] | TIMP1, TIMP1 (gene 7076) | [4] | [7] | [8] | [9] | [10] | [11] | [12] | [17] | [13] | [18] | [14] | [15] | [16]

CCOc1ccc2c(c1)C(C)=CC(C)(C)N2
active: [6] 1.61 µM | [14] 67.7 µM | [16] 76.6 µM
inactive: [1] | [2] | [3] | TIMP1, TIMP1 (gene 7076) | [5] | [19] | [7] | [8] | [9] | [11] | [12] | [17] | [13] | [18] | [14] | [15] | [16]

CCCCCCCCCCCCCCCCCC(=O)O
inactive: [1] | [2] | [3] | TIMP1, TIMP1 (gene 7076) | [5] | [19] | [6] | [7] | [8] | [9] | [10]

CCOC(=O)CCC(=O)OCC
inactive: [1] | [2] | [3] | TIMP1, TIMP1 (gene 7076) | [4] | [5] | [6] | [7] | [8] | [9] | [10] | [11] | [12] | [13] | [14] | [15] | [16]

CNCc1cc(F)ccc1Oc1ccc(Cl)c(Cl)c1
active: [1] 84.2 µM | [6] 82.8 µM | [7] 74 µM | [9] 81.7 µM | [16] 64.4 µM
inactive: [2] | [3] | TIMP1, TIMP1 (gene 7076) | [5] | [19] | [8] | [12] | [17] | [13] | [18] | [14] | [15]

CCCCCCC(=O)OCC
inactive: [1] | [2] | [3] | TIMP1, TIMP1 (gene 7076) | [5] | [6] | [7] | [8] | [9] | [10] | [12] | [13] | [16]

Nc1ccc2c(c1)C(=O)c1ccccc1C2=O
inactive: [1] | [2] | [3] | TIMP1, TIMP1 (gene 7076) | [7] | [9] | [10] | [11] | [12] | [17] | [13] | [18] | [14] | [15] | [16]
active: [5] 6.08 µM | [6] 7.74 µM | [8] 10.3 µM
